Source: PubChem (National Center for Advancing Translational Sciences (NCATS))
Sfp inh: inhibitors of Bacillus subtilis Sfp phosphopantetheinyl transferase | Potency, µM, without a hit: largest response in the series, negative = inhibition, most hits filed as inhibitors | AID 1490 | Biochemical Sfp PPTase activity, qHTS | 3.5% of 310,000 active;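 further: the enzyme is Sfp with the accession as filed and its product quenches rhodamine fluorescence; 0% = enzyme reaction without inhibitor and -100% = no enzyme wells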
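Fluorescence-quenching assay with 15 nM Sfp, 5 uM rhodamine-CoA and 12.5 uM BHQ-2-labelled ybbR peptide in pH 7.6 Hepes/MgCl2 buffer. Enzyme was pre-incubated with compound for 15 min at room temperature. Rate was taken from the 30-min fluorescence change (525/598 nm).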
JMJD2A Tudor inh: inhibitors of human JMJD2A Tudor domain | AlphaScreen JMJD2A-Tudor / H3K4me3 peptide binding | Potency, µM (highest dose often 114 µM), for inactives: top-dose activity change, negative = inhibition, actives largely listed as inhibitors | AID 504339 | 4.4% of 390,000 active | O75164; further: on the % scale 0 is the no-effect control and ±100 the full control effect; nearly all actives have a fitted effect of over 50% in size
G9a inh: blocks human histone lysine methyltransferase G9a. 8.8% of 350,000 active. Potency, µM (doses to about 102 µM), for the others: at the highest dose activity, negative = inhibition, hits mostly inhibitors. G9a H3K9 monomethylation, AlphaScreen, 2 h. AID 504332. Q96KQ7; further: on the % scale 0 is the no-effect control and ±100 the full control effect; nearly all actives have a fitted effect of over 75% in size
Target sequence (Q96KQ7 913-1193 limits assumed): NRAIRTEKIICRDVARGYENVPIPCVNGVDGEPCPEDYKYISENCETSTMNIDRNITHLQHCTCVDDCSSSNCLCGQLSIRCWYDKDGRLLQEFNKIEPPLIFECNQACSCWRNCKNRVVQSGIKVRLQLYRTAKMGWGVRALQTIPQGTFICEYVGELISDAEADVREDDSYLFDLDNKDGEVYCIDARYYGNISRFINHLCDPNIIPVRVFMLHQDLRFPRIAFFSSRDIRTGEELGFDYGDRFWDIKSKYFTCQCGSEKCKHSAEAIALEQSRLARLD
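AlphaScreen detection with an anti-monomethyl H3K9 antibody quantified product after a 2 h room-temperature reaction containing 500 nM biotinylated H3K9 peptide, 20 µM SAM and 20 nM enzyme, which had been preincubated 15 min with compound.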
L3MBTL1 inh: inhibitors of human L3MBTL1. Q9Y468. AlphaScreen L3MBTL1–H3K9me1 peptide binding. Potency, µM (titrated, usually from 57.1 µM), for inactives: top-dose activity, negative = inhibition, usual class: inhibitors. 0.66% of 230,000 active. AID 485360; further: on the % scale 0 is the no-effect control and ±100 the full control effect; nearly all actives have a fitted effect of over 60% in size
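L3MBTL1 50 nM + b-AHA-H3(1-15)K9me1 75 nM, 30 min RT; compound added, 30 min RT; streptavidin donor/Ni-chelate acceptor beads 10 ug/mL each final, 30 min RT dark; AlphaScreen read.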
HP1b binding inh: HP1-beta chromodomain-methylated histone interaction inhibition | P83916 | AlphaScreen HP1-beta / biotin-H3K9me3 peptide binding | Potency, µM (titrated, usually from 114 µM), inactives show at the top dose activity change, negative = inhibition, hits mostly inhibitors | 0.56% of 390,000 active | AID 540317; further: nearly all actives have a fitted effect of over 70% in size
Target sequence (P83916 whole entry, looked up): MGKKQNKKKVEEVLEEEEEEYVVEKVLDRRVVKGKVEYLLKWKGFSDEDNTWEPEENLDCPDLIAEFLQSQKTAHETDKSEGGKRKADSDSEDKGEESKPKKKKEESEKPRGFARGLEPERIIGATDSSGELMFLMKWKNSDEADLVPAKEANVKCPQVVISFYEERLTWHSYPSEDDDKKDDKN
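AlphaScreen: HP1-beta (50 nM) preformed 30 min with biotin-H3(1-18)K9me3 peptide (50 nM) in PBS pH 7.4, 0.01% Tween-20. Compound added for 30 min at RT, then streptavidin donor/nickel chelate acceptor beads (10 ug/mL) for 30 min.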
BAZ2B inh: blocks human BAZ2B. AlphaScreen BAZ2B-H3K14Ac peptide displacement. 4.4% of 360,000 active. Potency, µM (doses to about 114 µM), for the others: top-dose activity change, negative = inhibition, hits mostly inhibitors. Q9UIF8; further: on the % scale 0 is the no-effect control and ±100 the full control effect; nearly all actives have a fitted effect of over 60% in size
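AlphaScreen displacement of biotin-H3(5-23)K14Ac peptide (50 nM final) from BAZ2B (50 nM final) in PBS pH 7.4, 0.01% Tween-20; complex preformed 30 min RT, then compounds (top 110 uM) 30 min RT, beads 20 min dark.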
Active calls of the source: *; u = inconclusive; x = no result shown; ! = not active in a repeat; [ ] = dose if it differs, or a comment. Rows were chosen to be rich in hits. Some 12% of all compounds tested hit in one or more screens of this group. The call rests on the fitted dose curve; in most records, active means well fitted curve in the direction sought with a large enough effect; inconclusive means small, poorly fitted or top-dose-only effect, or another doubt; inactive means no such curve, though single readings can be large; an effect the other way counts as inactive or inconclusive. Potency means the concentration at half of the fitted maximal effect.

SMILES	Sfp inh	JMJD2A Tudor inh	G9a inh	L3MBTL1 inh	HP1b binding inh	BAZ2B inh
NC[C@@H]1O[C@H](C23CC4CC(CC(C4)C2)C3)Cc2c1ccc(O)c2O	50µM*!	u	16µM*	x	-3%	u
O=C(CCN1C(=O)C2CC=C(Cl)CC2C1=O)NCc1ccco1 (configuration not stated)	-25%	-26%	-9%[59 µM]	-1%	32%	2%
N/C(=N\O)c1cn(Cc2ccccc2Cl)c2ccccc12	1%	-20%	-7%	x	-2%	-31%
O=C(NCc1ccccc1Cl)c1ccc(CSCc2ccccc2Cl)o1	x	-1%	12%[59 µM]	x	21%	7%
CCOC(=O)/C=C1\CC(C(=O)OCC)Oc2ccccc21 (configuration not stated)	4%	9%	62%	5%	44%	x
COc1ccc([C@]23Cc4cc(C#N)ccc4C(O2)c2c(c4ccc(OC)cc4oc2=O)O3)cc1	6%	x	u	x	x	u
C=CCn1c(SCC(=O)Nc2ccc(N(C)C)cc2)nnc1-c1cccc(C)c1	3%	50µM*	7.9µM*	-20%	-58%	45µM*
Cc1cc(C)n(-c2nc3cc(Cl)ccc3nc2N2CCN(c3cccc(C)c3C)CC2)n1	x	45%	31%[59 µM]	x	113%	11%
Cc1cc(C(F)(F)F)nn1Cc1n[nH]c(=S)n1-c1ccc(Cl)cc1	7%	-31%	1.6µM*	x	32%	-3%
Cc1cccc(N2CCC(N=CN(C)C)=N2)c1	u	u	4µM*	-6%	6%	-24%
Cc1cccc(C)c1NC(=O)Cn1nnc(S(=O)(=O)c2ccccc2)c1N	x	-9%	-27%[59 µM]	x	20%	-6%
COc1ccc(C2(c3ccc(O)cc3O)CC(c3ccccc3Cl)NC(=S)N2)cc1 (configuration not stated)	-3%	50µM*	u	-9%	u	28µM*
CCN1C(=O)/C(=C/c2ccc(N3CCCC3)cc2)NC1=S	1%	u	3.2µM*	u	u	25µM*
CC(=O)Oc1ccc(C(=O)OCC(=O)c2c(N)n(C)c(=O)n(C)c2=O)cc1OC(C)=O	18%	9%	50µM*	-3%	21%	-25%
CN(CCCNC(=O)C1CCC(=O)N1Cc1ccc(F)cc1)c1ccccc1 (configuration not stated)	23%	-24%	79µM*	5%	14%	-5%
COc1ccc(-c2ccc(SCC(=O)Nc3nccs3)nn2)cc1OC	6%	u	4%	-4%	70%	-36%
O=C(c1cccc(NS(=O)(=O)c2ccc(F)c(F)c2)c1)N1CCN(C(c2ccccc2)c2ccccc2)CC1	-3%	-34%[57.1 µM]	50µM*	-13%	15%	-5%
CCCC[C@@H]1CNC(=S)N1CCC12CC3CC(CC(C3)C1)C2	7%	-31%	13%[59 µM]	5%	37%	-13%
COc1ccc(N2CCN(c3ccc(NC(=O)/C=C\C(=O)O)cc3)CC2)cc1	4%	-27%	45µM*	-16%	9%	u
COc1cccc(CNc2nc3ccccc3c3nc(-c4cccc(C)c4)nn23)c1	x	1%	14%[59 µM]	x	51%	8%
CC(C)c1ccc2occ(CC(=O)N(Cc3ccc(F)cc3)C3CCS(=O)(=O)C3)c2c1 (configuration not stated)	x	-24%	-2%[59 µM]	x	20%	-9%
O=S(=O)(c1cccs1)N1CCN(c2nc(-c3cccs3)nc3ccccc23)CC1	x	-12%	x	x	51%	x
NCCc1nnc(SCC(=O)c2ccc(Cl)cc2)o1	56µM*	-3%	u	-4%	18%	-17%
COc1cccc(/C=C2/SC(=S)N(CCC(=O)N3CCOCC3)C2=O)c1	15%	56µM*	u	x	-5%	1%
N=c1sccn1CC(=O)Nc1ccc(S(N)(=O)=O)cc1	7%	-1%	1%	2%	44%	-3%
SMILES	Sfp inh	JMJD2A Tudor inh	G9a inh	L3MBTL1 inh	HP1b binding inh	BAZ2B inh
CC(=O)N1CCN(S(=O)(=O)c2ccc3c(c2)CC(=O)N3)CC1	x	-26%[229 µM]	-26%[12.7 µM]	-16%	47%	5%
O=C(NCc1ccccn1)c1coc(=O)c(Br)c1	u	u	u	14µM*	25%	18µM*
Cc1cccc(-c2nn3c(=O)cc(CN4CCN(C(=O)c5ccccc5Br)CC4)nc3s2)c1	x	4%	-16%[59 µM]	x	9%[57 µM]	5%
Cc1[nH]c2ccccc2c1/C=N/Nc1ccc(F)cc1F	5%	x	32µM*	-3%	x	45µM*
COc1ccc(CC(=O)NCc2ccc3c(c2)cc(C)n3C)cc1	18%	-13%	-30%	-8%	25%	-23%
Cc1ccc(C)c(S(=O)(=O)c2nnn3c2nc(NCc2ccc4c(c2)OCO4)c2sccc23)c1	x	-3%	-18%[59 µM]	x	19%	-16%
CCOC(=O)N1CCN(c2cc(=O)n(-c3ccc(C)cc3)c(=O)[nH]2)CC1	-10%	-4%	50µM*	x	3%	x
COc1cc(OC)c(NC(=S)NCc2ccccc2)cc1Cl	-1%	-24%	u	x	-7%	-1%
COc1ccc(C(=O)NCc2ccc3c(c2)cc(C)n3C)cc1OC	2%	-32%	u	-17%	-4%	u
COc1ccccc1CNC(=O)C1CCN(S(=O)(=O)c2c(C)noc2/C=C/c2c(C)cc(C)cc2C)CC1	x	-7%	-5%[59 µM]	x	19%[57 µM]	-4%
COc1cc2nc(SCC(=O)Nc3cccc(C)c3)n3nc(CCn4c(C)nc5ccccc54)nc3c2cc1OC	x	-19%	-25%[59 µM]	x	23%	x
CCn1c(C(=O)N2CCc3ccccc3C2)cc2oc3ccccc3c21	u	u	u	x	-23%	50µM*
O=C(N=C1c2ccccc2CN1c1ccc(F)cc1)c1ccc(Cl)nc1	-3%	-12%	22µM*	1%	23%	4%
NC(=O)CC(NC(=O)c1cccc(Br)c1)c1ccc(NC2CCCCCCCCCCC2)c([N+](=O)[O-])c1 (configuration not stated)	-4%	-10%	71µM*	5%	20%	-34%
O=C(CSc1ncccn1)N1CCCCCC1	x	0%	x	1%	42%	x
